Active and inactive are the calls of the source. How the source made its calls: active means hit-call score of the fitted dose curve at least 0.9, where 1 is the maximum; inactive means score below 0.9.

Read-out in the assay: solute carrier (SLC22A6), SLC22A6 (gene 9356)
As to the kind of experiment: LTEA_HepaRG_SLC22A6: Life Technologies and Expression Analysis (LTEA) Assay for solute carrier (SLC22A6) using HepaRG (AID 2283653). The following applies: mRNA level, 48 h; actives raise or lower the signal. The procedure:
LTEA_HepaRG is a cell based, multiplexed-readout assay that uses HepaRG, a human liver cell line, with measurements taken at 48 hours after chemical dosing on a 96-well plate.LTEA_HepaRG_SLC22A6 is one of 102 assay component(s) measured in the LTEA HepaRG cell culture assay. It is a marker of NR mediated transport.Data from the assay component LTEA_HepaRG_SLC22A6 was analyzed into 1 endpoint. This assay endpoint, LTEA_HepaRG_SLC22A6, was analyzed with bidirectional fitting relative to DMSO as the negative control and baseline of activity. Using a type of inducible reporter, measures of mRNA induction for gain or loss-of-signal activity can be used to understand regulation of transcription factor activity. To generalize the intended target to other relatable targets, this assay endpoint is annotated to the transporter intended target family, where the subfamily is organic anion transporter.
A total of 1060 chemcials from the ToxCast library were tested in eight-point concentration-response experiments. Cell culture and cytotoxicity assays were conducted at Thermo Fisher Scientific's Custom Services facility (Madison, WI). A single lot of human HepaRG cells (Thermo Fisher Scientific, Frederick, MD) was used for the cell culture experiments. 96-well format collagen type I coated plates of human HepaRG cells were prepared using established methods. Briefly, cryopreserved HepaRG cells were thawed, plated at a density of approximately 100,000 cells/well in HepaRG Thaw, Plate, and General Purpose media (HPRG770, Thermo Fisher Scientific), and incubated for 48 hours. 0.5% DMSO was selected as vehicle control to balance the requisite need of DMSO in HepaRG cultures to maintain differentiation (for example, baseline metabolism, proportions of hepatocytes vs. cholangiocytes), while enabling further hepatic receptor pathway activation (for example, PXR and CAR) in response to chemical exposure. 48 hours after plating, the culture medium was replaced with HepaRG Serum-Free Incudtion Media. Cells were exposed to each test chemical in duplicate and maintained in CO2 incubators for another 48 hours. Chemical plates were thawed to room temperature and 200x concentrations of treatment groups were prepared. 8-point conentration-reponse curves were made with the highest exposure at 100 uM, followed by half-log dilutions, all in 0.5% DMSO. Each test plate contained variouse controls, induction positive controls (1mM phenobarbital), cytotoxicity positive controls ([…] aflatoxin B1), vehicle controls (0.5% DMSO), and total lysis controls (0.5% DMSO). Cell morphology images were taken using an Essen IncuCyte FLR automated microscope, with six 96-well plates imaged in about 24 minutes. Images were captured and exported and JPEG files. Spent culture media was transfered to black-well plates for the LDH assay, and remaining media was sorted at -80 C for later use. Cells were treated with RLT buffer and frozen until shipped for gene expression analysis. Total RNA was isolated from the cell suspension in 75 uL of Buffer RLT (Qiagen, Germantown, MD 20874) by Quintiles/Expression Analysis (Durham, NC) using a custom isolation procedure. Total RNA from each plate well was transferred to a preamplification plate. Fluidigm's 96.96 Dynamic ArrayTM (Fluidigm, Amsterdam, the Netherlands) technology was used for gene expression analyses by quantitative reverse transcription polymerase chain reaction (qRT-PCR, performed by Quintiles/Expression Analysis, Durham, NC)89. Standard TaqManTM Assays (Applied Biosystems/ThermoFisher Scientific, Foster City, CA) were used to assess the expression of 93 genes selected based on their selectivity and sensitivity to important hepatic receptors known to be modulated by environmental chemicals; importance in human hepatocyte functionality; and hepatotoxicity. […]
As for `CN1CSC(=S)N(C)C1`, the call was inactive.
`ClC1C(Cl)C(Cl)C(Cl)C(Cl)C1Cl` (stereo not given): the molecule was classed as inactive.
Then `N#Cc1c(Cl)c(Cl)c(Cl)c(C#N)c1Cl`, with “inactive”; and `CCCN(CCOc1c(Cl)cc(Cl)cc1Cl)C(=O)n1ccnc1`, with “inactive”; and `O=C1c2ccccc2C(=O)N1SC(Cl)(Cl)Cl`, with “inactive”.
Then `CCC(C)Nc1c([N+](=O)[O-])cc(C(C)(C)C)cc1[N+](=O)[O-]` (stereo not given), with “inactive”; and `Cc1[nH]c(=O)n(C(C)(C)C)c(=O)c1Cl`, with “inactive”; and `CC1(C)C(C=C(Cl)Cl)C1C(=O)OC(C#N)c1ccc(F)c(Oc2ccccc2)c1` (stereo not given), with “inactive”.
Then `CCOC1Oc2ccc(OS(C)(=O)=O)cc2C1(C)C` (stereo not given), with “inactive”; and `CCCN(CCC)c1c([N+](=O)[O-])cc(C(F)(F)F)cc1[N+](=O)[O-]`, with “inactive”.

The values above are taken from PubChem BioAssay (EPA / NIEHS).
